Where a name gives a salt, the structure may show the parent alone.
test system: HeLa MZ; assay: filipin (cholesterol) integrated intensity within LBPA endosomes, Z-score; higher = more cholesterol in LBPA endosomes; conditions: compound concentration in added solution (µM; 5 µl added to 20 µl cells): 10; 18 h
Outline: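 Z-scores normalised in AcuityXpress are given for per-cell integrated LBPA or filipin intensity, measured whole-cell or within LBPA endosomes by MetaXpress segmentation. Cells (HeLa MZ or A431, 3,500 per well in 20 µl) were seeded onto 5 µl of 10 µM compound solution in duplicate 384-well imaging plates and fixed in 4% PFA after 18 h.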

Question: C=C1C[C@@H]2[C@H](CC[C@]3(C)C(=O)CC[C@@H]23)[C@@]2(C)C=CC(=O)C=C12 [Exemestane] was tested. Which “filipin (z-score)” value did it give?
Answer: -0.552

Question: With CC[N+]1(C)CCCC(OC(=O)C(O)(c2ccccc2)c2ccccc2)C1 (stereo not given) [Pipenzolate bromide] as the compound, how does the “filipin (z-score)” value read?
Answer: -0.211

Question: With C=CCC1(CC(C)C)C(=O)NC(=O)NC1=O [Butalbital] as the compound, how does the “filipin (z-score)” value read?
Answer: -0.51

Question: For CCCC(C)C1(CC)C(=O)NC(=O)NC1=O (stereo not given) [Pentobarbital], which “filipin (z-score)” value is on record?
Answer: -0.624

Question: CC(=O)OCC1=C(C(=O)O)N2C(=O)[C@@H](N)[C@H]2SC1 [Cephalosporanic acid, 7-amino] was tested. Which “filipin (z-score)” value did it give?
Answer: -0.604

Question: How did the “filipin (z-score)” value turn out when Cc1cccc(C)c1NC1=NCCCS1 [Xylazine] was run?
Answer: -0.0906

Question: Which “filipin (z-score)” value does the source give for CC(C)(N)Cc1ccccc1 [Phentermine hydrochloride] here?
Answer: -0.0575

Question: How did the “filipin (z-score)” value turn out when CN(C)C(=O)Oc1cc(OC(=O)N(C)C)cc(C(O)CNC(C)(C)C)c1 (stereo not given) [Bambuterol hydrochloride] was run?
Answer: -0.586

Question: For CN1C[C@H](C(=O)N[C@]2(C)O[C@@]3(O)[C@@H]4CCCN4C(=O)[C@H](Cc4ccccc4)N3C2=O)C[C@@H]2c3cccc4[nH]cc(c34)C[C@H]21 [Dihydroergotamine tartrate], which “filipin (z-score)” value is on record?
Answer: 1.1

Question: For CCCC(C)(COC(N)=O)COC(=O)NC(C)C (stereo not given) [Carisoprodol], which “filipin (z-score)” value is on record?
Answer: -0.604

Question: With O=C(CCCN1CCC2(CC1)C(=O)NCN2c1ccccc1)c1ccc(F)cc1 [Spiperone] as the compound, how does the “filipin (z-score)” value read?
Answer: 2.13

Question: CCC1(c2cccc(O)c2)CCCCN(C)C1 (stereo not given) [Meptazinol hydrochloride] was tested. Which “filipin (z-score)” value did it give?
Answer: -0.0124

Question: For CN1[C@@H]2CC[C@H]1C[C@@H](OC1c3ccccc3CCc3ccccc31)C2 [Deptropine citrate], which “filipin (z-score)” value is on record?
Answer: 1.23

Question: CC(C)CC(N(C)C)C1(c2ccc(Cl)cc2)CCC1 (stereo not given) [Sibutramine HCl] was tested. Which “filipin (z-score)” value did it give?
Answer: -0.424

Question: Which “filipin (z-score)” value does the source give for C[C@]12COC(=O)C[C@@H]1CC[C@@H]1[C@@H]2CC[C@@]2(C)[C@H]1CC[C@]2(C)O [Oxandrolone] here?
Answer: -0.517

Question: How did the “filipin (z-score)” value turn out when COc1ccc2c(c1)[C@]13CCCC[C@@H]1[C@H](C2)N(C)CC3 [Dextromethorphan hydrobromide monohydrate] was run?
Answer: 0.237

Question: CCC(=O)O[C@H]1CC[C@H]2[C@@H]3CCC4=CC(=O)CC[C@]4(C)[C@H]3CC[C@]12C [Testosterone propionate] was tested. Which “filipin (z-score)” value did it give?
Answer: -0.546

Question: For C[C@]12CC[C@@H](O)C[C@@H]1CC[C@@H]1[C@@H]2CC[C@]2(C)C(=O)CC[C@@H]12 [Androsterone], which “filipin (z-score)” value is on record?
Answer: -0.291

Question: COc1cc2c(cc1OC)C(C)NCC2 (stereo not given) was tested. Which “filipin (z-score)” value did it give?
Answer: -0.121

Question: Which “filipin (z-score)” value does the source give for C[C@]12C[C@H]3S[C@H]3C[C@@H]1CC[C@@H]1[C@@H]2CC[C@]2(C)[C@@H](O)CC[C@@H]12 [Epitiostanol] here?
Answer: -0.401

Question: Which “filipin (z-score)” value does the source give for C1CCc2nnnn2CC1 [Pentylenetetrazole] here?
Answer: -0.614

Question: Which “filipin (z-score)” value does the source give for NCCCNCCSP(=O)(O)O [Amifostine] here?
Answer: -0.603

Question: How did the “filipin (z-score)” value turn out when CCC1(c2ccc(N)cc2)CCC(=O)NC1=O (stereo not given) [Glutethimide, para-amino] was run?
Answer: -0.691

Question: How did the “filipin (z-score)” value turn out when CCNCC(O)c1cccc(O)c1 (stereo not given) [Etilefrine hydrochloride] was run?
Answer: -0.466

Question: How did the “filipin (z-score)” value turn out when CCN(CC)C(C)C(=O)c1ccccc1 (stereo not given) [Amfepramone hydrochloride] was run?
Answer: -0.615

Question: CN1CCN(C(=O)OC2c3nccnc3C(=O)N2c2ccc(Cl)cn2)CC1 (stereo not given) [Zopiclone] was tested. Which “filipin (z-score)” value did it give?
Answer: -0.296

Question: With CC(O)(CS(=O)(=O)c1ccc(F)cc1)C(=O)Nc1ccc(C#N)c(C(F)(F)F)c1 (stereo not given) [Bicalutamide] as the compound, how does the “filipin (z-score)” value read?
Answer: -0.188

Question: For CC(=O)O[C@H]1CC[C@@]2(C)C(=CC[C@@H]3[C@@H]2CC[C@]2(C)C(=O)CC[C@@H]32)C1 [Dehydroisoandosterone 3-acetate], which “filipin (z-score)” value is on record?
Answer: -0.214

Question: Which “filipin (z-score)” value does the source give for C[C@H](N)[C@H](O)c1ccc(O)c(O)c1 [Levonordefrin] here?
Answer: -0.337

Question: For C=C1[C@@H]2CC[C@H]3[C@]4(C)C[C@H](O[C@@H]5O[C@H](CO)[C@@H](OS(=O)(=O)O)[C@H](OS(=O)(=O)O)[C@H]5OC(=O)CC(C)C)C[C@@H](C(=O)O)[C@H]4CC[C@]3(C2)[C@@H]1O [Atractyloside potassium salt], which “filipin (z-score)” value is on record?
Answer: -0.47

Question: For O=c1c2ccccc2[se]n1-c1ccccc1 [Ebselen], which “filipin (z-score)” value is on record?
Answer: -0.243

Question: CCC1=C[C@H]2CN3CCc4c([nH]c5ccccc45)[C@](C(=O)OC)(C2)[C@H]13 [Catharanthine] was tested. Which “filipin (z-score)” value did it give?
Answer: 0.861

Question: How did the “filipin (z-score)” value turn out when CC(=O)OCC(=O)[C@H]1CC[C@H]2[C@@H]3CC[C@H]4C[C@H](O)CC[C@]4(C)[C@H]3C(=O)C[C@]12C [Alfadolone acetate] was run?
Answer: 0.736

Question: CN[C@@H]1[C@@H](O)[C@@H](O[C@@H]2[C@@H](O)[C@H](O[C@H]3O[C@H](CN)CC[C@H]3N)[C@@H](N)C[C@H]2N)OC[C@]1(C)O.CN[C@@H]1[C@@H](O)[C@@H](O[C@@H]2[C@@H](O)[C@H](O[C@H]3O[C@H]([C@@H](C)N)CC[C@H]3N)[C@@H](N)C[C@H]2N)OC[C@]1(C)O.CN[C@@H]1[C@@H](O)[C@@H](O[C@@H]2[C@@H](O)[C@H](O[C@H]3O[C@H]([C@@H](C)NC)CC[C@H]3N)[C@@H](N)C[C@H]2N)OC[C@]1(C)O [Gentamicine sulfate] was tested. Which “filipin (z-score)” value did it give?
Answer: -0.682

Question: For O=[N+]([O-])O[C@H]1CO[C@H]2[C@@H]1OC[C@H]2O[N+](=O)[O-] [Isosorbide dinitrate], which “filipin (z-score)” value is on record?
Answer: -0.471

Source: the supplement of paper PMC6607015
